According to PubChem BioAssay:
Calls of active or inactive are those of the source.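 Rule for the calls: active = viability loss from added drug above about 55%, and viability with drug at most 40%, in both replicates (limit read from the data, passing the limit was not always enough); inconclusive = both conditions met in only one replicate; inactive = neither replicate meets both conditions.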

Test: reversal of MRP1-mediated doxorubicin resistance, pilot screen, H69AR cells, doxorubicin co-treatment (AID 601)
Settings: H69AR cells + 2 uM doxorubicin, CellTiter-Glo, 72 h; at 10 µM; stronger effect = higher value

Row | SMILES | differential viability (reversal)
1 | CCOC(=O)c1ccc(NS(=O)(=O)c2ccc3c(c2)oc(=O)n3C)cc1 | 7.4% (inactive)
2 | O=C(Nc1ccc2c(c1)OCCO2)NC1CCCCC1 | 3.18% (inactive)
3 | O=C(CSc1nnnn1-c1ccccc1Cl)Nc1ccc2c(c1)OCCO2 | -7.98% (inactive)
4 | COc1ccc(-c2nc(CSCC(=O)NCc3ccc4c(c3)OCO4)c(C)o2)cc1OC | -7.12% (inactive)
5 | Cc1cnc(NC(=O)CSc2nnc(COc3c(C)cccc3C)o2)s1 | -6.84% (inactive)
6 | Cc1cccc(C2CC(c3ccccc3)Nc3nc(N)nn32)c1 (stereo not given) | 8.54% (inactive)
7 | CCc1ccccc1N1CC23C=CC(O2)C(C(=O)O)C3C1=O (stereo not given) | -2.65% (inactive)
8 | CCOC(=O)C1CCN(Cc2ccc(F)c(Br)c2)CC1 | -7.29% (inactive)
9 | CCOc1ccccc1N1Cc2cc(C)c(C)cc2C1 | -9.66% (inactive)
10 | CCN1CCN(C(CNC(=O)c2ccc3c(c2)OCO3)c2cccnc2)CC1 (stereo not given) | 9.62% (inactive)
11 | O=C(NCCSc1c[nH]c2ccccc12)c1ccco1 | -25.6% (inactive)
12 | COCCNC(=O)CN(C)S(=O)(=O)c1ccc(Br)cc1 | 5.54% (inactive)
13 | COc1cc(C(=O)Nc2cccc(-c3nncn3C)c2)cc(OC)c1OC | 7.79% (inactive)
14 | CN1CCN(Cc2nc3c(c(=O)n(C)c(=O)n3C)n2Cc2ccccc2Cl)CC1 | 7.12% (inactive)
15 | O=C(OCCN=C1NS(=O)(=O)c2ccccc21)C1CC(=O)N(c2ccc(Cl)cc2)C1 (stereo not given) | 5.78% (inactive)
16 | COc1cccc2cc(C(=O)OC3CCN(C)CC3)c(=O)oc12 | 18.2% (inactive)
17 | Cc1cccc(N2C(=O)CC(N3CCN(c4cccc(C(F)(F)F)c4)CC3)C2=O)c1 (stereo not given) | 6.09% (inactive)
18 | O=c1c2ccccc2nc2n1CCN2 | 26.2% (inactive)
19 | CCOC(=O)C1=C(C)Nc2nnnn2C1c1ccc(OC)c(Br)c1 (stereo not given) | -4.47% (inactive)
20 | COc1ccc(-n2c(Cc3cccn3C)nnc2SCC(N)=O)cc1 | 2.7% (inactive)

Row | SMILES | differential viability (reversal)
21 | COc1ccccc1NC(=O)CSc1nnc(Cc2cccn2C)n1-c1ccc(F)cc1 | -13.1% (inactive)
22 | CC(=O)Nc1cccc(Oc2nc(C)cc(C)c2C#N)c1 | -4.33% (inactive)
23 | COc1ccc(CNC(=O)c2ccc(CN3CCOCC3)cc2)cc1 | 12.5% (inactive)
24 | Cc1cc(OCC(=O)NCCO)cc(C)c1Cl | 8.84% (inactive)
25 | COc1ccc(C)cc1S(=O)(=O)N1CCN(S(=O)(=O)c2cc(C)ccc2OC)CC1 | -0.24% (inactive)
26 | CCCCC(NS(=O)(=O)c1ccc(OC)cc1)C(=O)O (stereo not given) | 4.5% (inactive)
27 | CCOc1ccc(Cn2nnc(C(=O)Nc3ccc(OC)cc3OC)c2N)cc1 | 2.46% (inactive)
28 | Cc1cc(C)c(NC(=O)CSc2nc3c(c(=O)n2C)SC(C)C3)c(C)c1 (stereo not given) | -6.17% (inactive)
29 | COc1ccccc1N1C(=O)CCC1(C#N)c1ccccc1 (stereo not given) | 20.5% (inactive)
30 | CCOc1ccc(N(CC(=O)NC2CCCC(C)C2C)S(=O)(=O)c2c(C)noc2C)cc1 (stereo not given) | 6.81% (inactive)
31 | CCN1C(=O)c2ccccc2S(=O)(=O)c2ccc(C(=O)NCc3cccnc3)cc21 | -0.065% (inactive)
32 | Cc1ccc(C(=O)CC2(O)C(=O)N(C)c3ccc(Br)cc32)c(C)c1 (stereo not given) | -16.9% (inactive)
33 | CCN1CCN(C(=O)c2cn(CC)c3ccc(S(=O)(=O)N(C)C)cc3c2=O)CC1 | 11% (inactive)
34 | COc1ccc(OC)c(NC(=O)CSc2nnc(Cc3cccn3C)n2-c2ccc(F)cc2)c1 | 7.76% (inactive)
35 | CCOc1ccc(-c2nnc(SCC(=O)N3CCN(c4ccccc4)CC3)o2)cc1 | -2.04% (inactive)
36 | COCCCN(C)C1CCN(C(=O)Nc2ccc(F)cc2)CC1 | -5.42% (inactive)
37 | COc1cccc(C2CC(=O)Nc3c2c(=O)n(C)c(=O)n3C)c1OC (stereo not given) | 15.2% (inactive)
38 | CCCC(=O)C1=C(N(C)c2ccccc2)CC(C)(C)C(C(=O)OC)C1=O (stereo not given) | 1.22% (inactive)
39 | CC(=O)N1c2c(cc(Br)cc2S(=O)(=O)NCC2COc3ccccc3O2)CC1C (stereo not given) | -2.64% (inactive)
40 | CCCCNC(=O)Cn1c(=O)n(C)c2ccccc21 | -2.7% (inactive)

Same assay, conditions: H69AR cells + 2 uM doxorubicin, CellTiter-Glo, 72 h; measured here: viability with 2 uM doxorubicin; at 10 µM; stronger effect = lower value

Row | SMILES | viability
41 | CCOC(=O)c1ccc(NS(=O)(=O)c2ccc3c(c2)oc(=O)n3C)cc1 | 105%
42 | O=C(Nc1ccc2c(c1)OCCO2)NC1CCCCC1 | 82.7%
43 | O=C(CSc1nnnn1-c1ccccc1Cl)Nc1ccc2c(c1)OCCO2 | 85.2%
44 | COc1ccc(-c2nc(CSCC(=O)NCc3ccc4c(c3)OCO4)c(C)o2)cc1OC | 92%
45 | Cc1cnc(NC(=O)CSc2nnc(COc3c(C)cccc3C)o2)s1 | 94%
46 | Cc1cccc(C2CC(c3ccccc3)Nc3nc(N)nn32)c1 (stereo not given) | 99.5%
47 | CCc1ccccc1N1CC23C=CC(O2)C(C(=O)O)C3C1=O (stereo not given) | 89.3%
48 | CCOC(=O)C1CCN(Cc2ccc(F)c(Br)c2)CC1 | 92.8%
49 | CCOc1ccccc1N1Cc2cc(C)c(C)cc2C1 | 97.7%
50 | CCN1CCN(C(CNC(=O)c2ccc3c(c2)OCO3)c2cccnc2)CC1 (stereo not given) | 90%
51 | O=C(NCCSc1c[nH]c2ccccc12)c1ccco1 | 90.6%
52 | COCCNC(=O)CN(C)S(=O)(=O)c1ccc(Br)cc1 | 98.2%
53 | COc1cc(C(=O)Nc2cccc(-c3nncn3C)c2)cc(OC)c1OC | 81.2%
54 | CN1CCN(Cc2nc3c(c(=O)n(C)c(=O)n3C)n2Cc2ccccc2Cl)CC1 | 79.8%
55 | O=C(OCCN=C1NS(=O)(=O)c2ccccc21)C1CC(=O)N(c2ccc(Cl)cc2)C1 (stereo not given) | 87.4%
56 | COc1cccc2cc(C(=O)OC3CCN(C)CC3)c(=O)oc12 | 86.5%
57 | Cc1cccc(N2C(=O)CC(N3CCN(c4cccc(C(F)(F)F)c4)CC3)C2=O)c1 (stereo not given) | 90.8%
58 | O=c1c2ccccc2nc2n1CCN2 | 83.3%
59 | CCOC(=O)C1=C(C)Nc2nnnn2C1c1ccc(OC)c(Br)c1 (stereo not given) | 97.8%
60 | COc1ccc(-n2c(Cc3cccn3C)nnc2SCC(N)=O)cc1 | 94.8%

Row | SMILES | viability
61 | COc1ccccc1NC(=O)CSc1nnc(Cc2cccn2C)n1-c1ccc(F)cc1 | 84.9%
62 | CC(=O)Nc1cccc(Oc2nc(C)cc(C)c2C#N)c1 | 91.7%
63 | COc1ccc(CNC(=O)c2ccc(CN3CCOCC3)cc2)cc1 | 79.6%
64 | Cc1cc(OCC(=O)NCCO)cc(C)c1Cl | 87.6%
65 | COc1ccc(C)cc1S(=O)(=O)N1CCN(S(=O)(=O)c2cc(C)ccc2OC)CC1 | 95.2%
66 | CCCCC(NS(=O)(=O)c1ccc(OC)cc1)C(=O)O (stereo not given) | 93.9%
67 | CCOc1ccc(Cn2nnc(C(=O)Nc3ccc(OC)cc3OC)c2N)cc1 | 99.8%
68 | Cc1cc(C)c(NC(=O)CSc2nc3c(c(=O)n2C)SC(C)C3)c(C)c1 (stereo not given) | 96.2%
69 | COc1ccccc1N1C(=O)CCC1(C#N)c1ccccc1 (stereo not given) | 96.9%
70 | CCOc1ccc(N(CC(=O)NC2CCCC(C)C2C)S(=O)(=O)c2c(C)noc2C)cc1 (stereo not given) | 66.3%
71 | CCN1C(=O)c2ccccc2S(=O)(=O)c2ccc(C(=O)NCc3cccnc3)cc21 | 91.6%
72 | Cc1ccc(C(=O)CC2(O)C(=O)N(C)c3ccc(Br)cc32)c(C)c1 (stereo not given) | 91.9%
73 | CCN1CCN(C(=O)c2cn(CC)c3ccc(S(=O)(=O)N(C)C)cc3c2=O)CC1 | 96.5%
74 | COc1ccc(OC)c(NC(=O)CSc2nnc(Cc3cccn3C)n2-c2ccc(F)cc2)c1 | 77.9%
75 | CCOc1ccc(-c2nnc(SCC(=O)N3CCN(c4ccccc4)CC3)o2)cc1 | 88.5%
76 | COCCCN(C)C1CCN(C(=O)Nc2ccc(F)cc2)CC1 | 94.4%
77 | COc1cccc(C2CC(=O)Nc3c2c(=O)n(C)c(=O)n3C)c1OC (stereo not given) | 87%
78 | CCCC(=O)C1=C(N(C)c2ccccc2)CC(C)(C)C(C(=O)OC)C1=O (stereo not given) | 93.2%
79 | CC(=O)N1c2c(cc(Br)cc2S(=O)(=O)NCC2COc3ccccc3O2)CC1C (stereo not given) | 84.3%
80 | CCCCNC(=O)Cn1c(=O)n(C)c2ccccc21 | 91.2%
